Here are results for 15 sequences from paper PMC5869772, “Quantitative profiling of BATF family proteins/JUNB/IRF hetero-trimers using Spec-seq”.

For this experiment, the target named is T1, BATF;JUNB (human;human, UniProt Q16520;P17275 1-125;148-347, |).
T1 sequence 1: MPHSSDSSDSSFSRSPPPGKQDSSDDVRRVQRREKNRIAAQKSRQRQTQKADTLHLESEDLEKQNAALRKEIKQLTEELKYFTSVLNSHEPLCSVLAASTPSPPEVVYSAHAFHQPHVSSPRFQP
T1 sequence 2: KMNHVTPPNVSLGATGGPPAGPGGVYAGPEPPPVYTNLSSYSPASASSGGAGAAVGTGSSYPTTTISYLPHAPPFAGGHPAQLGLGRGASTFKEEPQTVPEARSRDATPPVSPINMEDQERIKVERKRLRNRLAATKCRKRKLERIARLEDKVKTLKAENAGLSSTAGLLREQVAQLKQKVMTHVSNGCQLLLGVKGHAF
The experiment in a line: Spec-seq (EMSA and sequencing of bound and unbound bands); 100 nM BATFx-JUNB, 1 uM dsDNA library, 50 mM K acetate, 20 mM Tris-acetate, 10 mM Mg acetate, 100 ug/ml BSA, pH 7.9, 10% glycerol, 30 min on ice; native 9% PAGE at 4 C; low values mean tight binding. Particulars: protein: recombinant;recombinant; tags: N-terminal mCherry-TEV, cleaved off;C-terminal 6His; copies: 1;1; dsDNA, one strand shown. Summed up: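 The protein, at 100 nM, was incubated with 1 μM double-stranded degenerate DNA library for 30 min on ice in NEB Cutsmart buffer with 10% glycerol, then resolved by native 9% PAGE at 4 °C. Excised bound and unbound bands were PCR-barcoded and Illumina-sequenced, and each sequence's relative binding energy in kT is −ln of its bound/unbound read-count ratio.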
In the case of “GATAGTCTCATTTTCACCCCGTGAAATCACTCATTTGTTCCATTACAGTATCTGT”, the binding signal was -0.257 kT. In the case of “GATAGTCTCATTTTCACCCCGTGAAATGAGTTAATTGTTCCATTACAGTATCTGT” it was 0.138 kT. On to “GATAGTCTCATTTTCACCCCGTGAAAGAGAGTCATTGTTCCATTACAGTATCTGT”, for which the binding signal was -0.0937 kT.

As to “GATAGTCTCATTTTCACCCCGTGAAATTAGTCATTTGTTCCATTACAGTATCTGT”, the binding signal was -0.885 kT. With “GATAGTCTCATTTTCACCCCGTGAAAACGAGTCATTGTTCCATTACAGTATCTGT”, the binding signal was -0.809 kT.

“GATAGTCTCATTTTCACCCCGTGAAATGAGTCCTTTGTTCCATTACAGTATCTGT”: the binding signal is 0.17 kT. “GATAGTCTCATTTTCACCCCGTGAAATGAGTCCCTTGTTCCATTACAGTATCTGT”: the binding signal amounted to 0.424 kT. For “GATAGTCTCATTTTCACCCCGTGAAATGGGTCATTTGTTCCATTACAGTATCTGT”, the binding signal stood at 0.293 kT. On to “GATAGTCTCATTTTCACCCCGTGAAATGACGTGATTGTTCCATTACAGTATCTGT”, for which the binding signal is -0.588 kT.

As for “GATAGTCTCATTTTCACCCCGTGAAATGACCCAATTGTTCCATTACAGTATCTGT”, the binding signal amounted to 0.427 kT. In the case of “GATAGTCTCATTTTCACCCCGTGAAATGACTCGCTTGTTCCATTACAGTATCTGT”, the binding signal is -0.141 kT. “GATAGTCTCATTTTCACCCCGTGAAATGATTCATTTGTTCCATTACAGTATCTGT”: the binding signal was -0.784 kT. For “GATAGTCTCATTTTCACCCCGTGAAAATGAGTCATTGTTCCATTACAGTATCTGT” the value was -1.25 kT; for “GATAGTCTCATTTTCACCCCGTGAAATGAGTAAATTGTTCCATTACAGTATCTGT”, -0.0981 kT; for “GATAGTCTCATTTTCACCCCGTGAAATAACTCATTTGTTCCATTACAGTATCTGT”, -0.0626 kT.
